These results are taken from PubChem BioAssay (NCATS).

Test [1] in a line: Quantitative highthroughput screen to assess conditional lethalithy of NOMO1 cells grown in Human Plasma-Like Medium with dialyzed fetal bovine serum (HPLM+ds) (AID 1963878). Also: nearly all actives have a fitted effect of over 35% in size. Also: potency is read from the fitted curve at half-maximal effect.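 As to viability: 100% = DMSO wells and 0% = empty wells on each plate.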 Put shortly: (§1)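 Each medium arm—HPLM with 10% dialyzed FBS, or RPMI1640 with 5 mM glucose and 10% untreated or dialyzed FBS—was screened against an 11-point, 3-fold compound titration for 48 h at 37 °C, with CellTiter-Glo luminescence as endpoint.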

The nature of test [2]: Quantitative highthroughput screen to assess conditional lethalithy of SEM cells grown in Human Plasma-Like Medium with dialyzed fetal bovine serum (HPLM+ds) (AID 1963882). Also: nearly all actives have a fitted effect of over 35% in size. Also: potency is read from the fitted curve at half-maximal effect. As to viability: series mostly up to about 46 µM. Put shortly: as §1
The nature of test [3]: Quantitative highthroughput screen to assess conditional lethalithy of SEM cells grown in RPMI1640 with unreated serum (RPMI+s) (AID 1963883). Also: nearly all actives have a fitted effect of over 35% in size. Also: potency is read from the fitted curve at half-maximal effect.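 As to viability: 100% = DMSO wells and 0% = empty wells without cells.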 Put shortly:
as §1

Test [4] in a line: Quantitative highthroughput screen to assess conditional lethalithy of SEM cells grown in RPMI1640 with dialyzed fetal bovine serum (RPMI+ds) (AID 1963884). Also: nearly all actives have a fitted effect of over 35% in size. Also: potency is read from the fitted curve at half-maximal effect.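 As to viability: series mostly up to about 46 µM; 100% = DMSO control wells and 0% = empty wells without cells.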 A digest of the protocol: as §1
Test [5] in a line: Quantitative highthroughput screen to assess conditional lethalithy of P12 Ichikawa cells grown in RPMI1640 with dialyzed fetal bovine serum (RPMI+ds) (AID 1963880). Also: nearly all actives have a fitted effect of over 35% in size. Also: potency is read from the fitted curve at half-maximal effect.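 As to viability: 100% = DMSO wells and 0% = empty wells on each plate.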 The conditions noted are these: Potency: P12-Ichikawa viability. A digest of the protocol: as §1
Test [6] can be described thus: Quantitative highthroughput screen to assess conditional lethalithy of P12 Ichikawa cells grown in RPMI1640 with untreated serum (RPMI+s) (AID 1963881). Also: nearly all actives have a fitted effect of over 35% in size. Also: potency is read from the fitted curve at half-maximal effect.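 As to viability: series mostly up to about 46 µM; 100% = DMSO wells and 0% = empty wells without cells.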 As to conditions: Potency: viability. A digest of the protocol: as §1
Test [7] in a line: Quantitative highthroughput screen to assess conditional lethalithy of P12 Ichikawa cells grown in Human Plasma-Like Medium with dialyzed fetal bovine serum (HPLM+ds) (AID 1963879). Also: nearly all actives have a fitted effect of over 35% in size. Also: potency is read from the fitted curve at half-maximal effect. As to viability: series mostly up to about 46 µM. The conditions noted are these: Potency: viability. A digest of the protocol:
as §1

A short description of test [8]: Quantitative highthroughput screen to assess conditional lethalithy of NOMO1 cells grown in RPMI1640 with dialyzed fetal bovine serum (RPMI+ds) (AID 1963877). Also: nearly all actives have a fitted effect of over 30% in size. Also: potency is read from the fitted curve at half-maximal effect.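 As to viability: series mostly up to about 46 µM; 100% = DMSO control wells and 0% = empty wells.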 A digest of the protocol:
as §1

Test [9] is described as follows: Cellular viability qHTS for adrenocortical cancer (ACC) cell line SW-13 (AID 1963989).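 Also: cells grown in serum-free medium with ITS supplement; % is scaled to controls: 0 for no effect and ±100 for the full control effect; nearly all actives have a fitted effect of over 65% in size.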 As to conditions: SW-13 ACC cells viability, CellTiter-Glo, 48 h; activity (max response): active compounds read low. Put shortly: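 48 h treatment, SW-13 in ITS/DMEM serum-free; doses up to 46 uM; readout CellTiter-Glo luminescence; curve fit four-parameter logistic.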
A short description of test [10]: Cellular viability qHTS for adrenocortical cancer (ACC) cell line NCI-H295R (AID 1963990).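 Also: 0% = DMSO only wells and -100% = full killing with cytotoxic reference compound; nearly all actives have a fitted effect of over 60% in size.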 A digest of the protocol:
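Compound titrations (up to 46 uM final) are applied to NCI-H295R cultures for 48 h at 37C. Viable cell number is estimated by CellTiter-Glo signal, normalised to DMSO and doxorubicin controls.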

Records with an inconclusive call do not appear. A number with no mark means an inactive call. Activity calls are given as the source filed them. Calls follow the shape of the dose curve; as a rule, active = well fitted curve in the direction sought with a large enough effect; inconclusive = small, poorly fitted or top-dose-only effect, or another doubt; inactive = no such curve, though single readings can be large; an effect the other way counts as inactive or inconclusive.

Consider `C1=C2CCCN[C@H]2[C@@H]2C[C@H]1[C@@H]1CCCCN1C2`, for which the Potency entry in test [1], in test [2], in test [3] and in [4] was “inactive” each time.
On to `CC=C(C)C(=O)N[C@@H](c1ccccc1)[C@@H](O)C(=O)O[C@H]1C[C@@]2(O)[C@@H](OC(=O)c3ccccc3)[C@@H]3[C@]4(OC(C)=O)CO[C@@H]4C[C@H](O)[C@@]3(C)C(=O)[C@H](OC(C)=O)C(=C1C)C2(C)C`, for which the Potency entry in test [1] and in test [2] was “inactive” throughout.
Turning to `C[C@@H]1CC[C@H]2[C@@H](C)C(=O)O[C@@H]3O[C@@]4(C)CC[C@H]1[C@]32OO4`, the Potency entry in [1], in test [5] and in test [6] was “inactive” throughout.
In the case of `C[C@]12COC(=O)C[C@@H]1CC[C@@H]1[C@H]2CC[C@@]2(C)[C@H]1CC[C@]2(C)O`, the Potency result in test [1], in [5] and in test [6] was “inactive” in each case.
With `C[C@H]([C@H](O)CCC(C)(C)O)[C@H]1CC[C@@]2(O)C3=CC(=O)[C@@H]4C[C@@H](O)[C@@H](O)C[C@]4(C)[C@@H]3CC[C@]12C`, the Potency result in [7], in test [6], in [2] and in test [4] was “inactive” in each case.
Turning to `NC1=NC(=O)N2CC12` (stereo not drawn), the Potency in test [8] is 5.26 µM (active); in [7], 7.43 µM (active); in [6], 5.26 µM (active); in [2], 3.32 µM (active); in test [4], 2.96 µM (active). Also, the activity (max response) in test [9] is -7.87%. In [10], the Potency result is “inactive”.
Regarding `C[C@]12CC[C@@H]3[C@@H](CCC4=CC(=O)CC[C@@H]43)[C@@H]1CC[C@@H]2OC(=O)CCc1ccccc1`, the Potency result in test [7], in test [5], in test [3], in test [4] and in test [10] was “inactive” throughout. Besides, the activity (max response) in test [9] is -2.06%.
As to `C[C@@H]1O[C@@H](O[C@@H]2C=C3CC[C@@H]4[C@@H](CC[C@]5(C)[C@H](c6ccc(=O)oc6)CC[C@@]45O)[C@@]3(C)CC2)[C@H](O)[C@H](O)[C@H]1O`, the Potency in test [7] is 0.0209 µM (active); in [5], 23.5 nM (active); in [2] it was 0.0235 µM (active); in test [3] it was 0.0469 µM (active); in [4], 0.0372 µM (active).
As for `CCOC(=O)c1c(C(C#N)=CN)c2ccc(Cl)c(Cl)c2n1C`, the Potency result in [8], in test [5], in test [6], in [4] and in test [10] was “inactive” throughout. In addition, the activity (max response) in test [9] is -1.19%.
As for `CC1=C2C[C@@H]3[C@@H](CC=C4C[C@@H](O)CC[C@@]43C)[C@@H]2CC[C@]12O[C@H]1C[C@H](C)CN[C@H]1[C@H]2C`, the Potency entry in [1] and in [5] was “inactive” in each case.
Consider `CCOC(=O)c1cncn1[C@H](C)c1ccccc1`, for which the Potency result in [7], in [5], in test [3] and in [4] was “inactive” each time.
With `COc1ccc2c(c1)[C@]13CCCCC1C(C2)N(C)CC3` (stereo partly drawn), the Potency entry in test [7], in test [2] and in [4] was “inactive” in each case.
In the case of `C[C@]12CC[C@H]3[C@@H](CCC4=CC(=O)CC[C@@]43C)[C@H]1CC[C@H]2OC(=O)CCC1CCCC1`, the Potency entry in [1], in [5], in [6], in [3] and in [10] was “inactive” throughout. In addition, in test [9], the activity (max response) was -10.5%.
`C[C@@H]1[C@@H](C(=O)C[C@H]2O[C@@H]3O[C@]4(C)CC[C@@H]5[C@H](C)CC[C@@H]([C@H]2C)[C@@]35OO4)O[C@@H]2O[C@]3(C)CC[C@H]4[C@H](C)CC[C@@H]1[C@@]24OO3`: the Potency was 23.5 µM (active) in test [7]; 16600 nM (active) in test [5]; 26.4 µM (active) in [2]; 14.8 µM (active) in test [3]; 23.5 µM (active) in [4].
Take `C[C@@H]1[C@H](O)[C@@H](C)C=CC=CCCC=CC=CC=CC=C[C@H](O[C@H]2O[C@@H](C)[C@H](O)[C@@H](N)[C@@H]2O)CC2O[C@](O)(C[C@@H](O)[C@H](O)CC[C@@H](O)C[C@@H](O)C[C@@H](O)CC(=O)O[C@H]1C)C[C@H](O)[C@H]2C(=O)O`: the Potency entry in test [1], in [6] and in test [2] was “inactive” throughout.
For `CC=C(C)C(=O)O[C@H]1C(C)=C2[C@@H]3OC(=O)[C@@](C)(O)[C@@]3(O)[C@@H](OC(=O)CCC)C[C@](C)(OC(C)=O)[C@@H]2[C@@H]1OC(=O)CCCCCCC`, the Potency in test [1] is 66.2 nM (active); in [7], 0.118 µM (active); in test [2], 0.059 µM (active).
With `CC(C)N[C@@H]1CCn2c(=O)[nH]c3cccc(c32)[C@@H]1O`, the Potency result in [8], in test [7], in [5], in [2] and in test [4] was “inactive” in each case.
Regarding `C=C[C@@H]1CN2CCC1C[C@H]2[C@H](O)c1ccnc2ccccc12` (stereo partly drawn), the Potency result in test [7] was “inactive”.
With `C[C@H]1CCCC=CC2C[C@H](O)C[C@@H]2[C@H](O)C=CC(=O)O1` (stereo partly drawn), the Potency entry in test [1] and in [4] was “inactive” each time. The Potency was 0.0372 µM (active) in test [7] and 23.5 nM (active) in [5].
As for `C[C@@H]1CC[C@@]2(OC1)O[C@H]1C[C@H]3[C@@H]4CC=C5C[C@@H](O[C@@H]6O[C@H](CO)[C@@H](O[C@@H]7O[C@@H](C)[C@H](O)[C@@H](O)[C@@H]7O)[C@H](O)[C@@H]6O[C@@H]6O[C@@H](C)[C@H](O)[C@@H](O)[C@@H]6O)CC[C@]5(C)[C@@H]4CC[C@]3(C)[C@@H]1[C@H]2C`, the values for the Potency in [7] and in test [2] were 26.4 µM (active) and 18.7 µM (active), respectively.
